High-throughput results deposited in PubChem BioAssay by National Center for Advancing Translational Sciences (NCATS).
OvCa metastasis: inhibitors of ovarian cancer cell adhesion and invasion in omental model. SKOV3ip1-GFP adhesion/invasion on 3D omental model, fluorescence. Potency, µM (highest dose often 45.8 µM), for inactives: at the top dose activity change, negative = inhibition, most hits filed as inhibitors. 0.1% of 46,000 active;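 further: potency means the concentration at half of the fitted maximal effect; plate controls were DMSO wells for no effect and tomatine positive control wells for full effect; nearly all actives have a fitted effect of over 65% in size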
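A 3D layer of primary human omental fibroblasts, mesothelial cells, fibronectin and collagen I, grown 48 hr, received SKOV3ip1-GFP cells in serum-free medium plus compounds at 0.36-46 umol/L. After 2 hr RT and 16 hr 37 C, fixed adherent GFP cells were counted; normalized to DMSO and tomatine.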
PMP22 txn prim: PMP22 gene transcription modulation. Potency, µM (highest dose often 57.5 µM), inactives show at the top dose activity change, negative = inhibition, most hits filed as inhibitors. 2% of 43,000 active. S16 Pmp22-F2sN Schwann cells, FLuc/NLuc coincidence luminescence, 24 h; active means clear falling dose curves in both reporters; inconclusive means both reporters move, but less clearly or upward; inactive means either reporter flat; the % is the NLuc reporter signal; further: potency means the concentration at half of the fitted maximal effect; on the % scale 0 is the no-effect control and ±100 the full control effect
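Transcriptional readout in edited S16(c9) cells: two luciferases reported from the Pmp22 locus, measured in turn after 24 h compound incubation.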
mTORC1 inh: mTORC1 pathway inhibition measured by phospho-rpS6; Tsc2-/- p53-/- MEF, phospho-rpS6 immunofluorescence/PI, 24 h; Potency, µM (highest dose often 38.3 µM), for the others: at the top dose activity change, negative = inhibition, most hits filed as inhibitors; 0.78% of 44,000 active; AID 493208;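 further: potency means the concentration at half of the fitted maximal effect; plate controls were DMSO for no effect and rapamycin for full effect; nearly all actives have a fitted effect of over 50% in size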
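Immunofluorescence of rpS6 phosphorylation in Tsc2-/-, p53-/- MEFs after 24 h compound exposure, normalized to propidium iodide signal. Activity is expressed as % positive cells, thresholded with 7.5 nM rapamycin.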
S16 F2sN tox: cytotoxicity in S16 Pmp22-F2sN Schwann cells; S16 Pmp22-F2sN Schwann cells viability, CellTiter-Glo, 24 h; Potency, µM (series often up to 57.5 µM), without a hit: top-dose activity change, negative = cytotoxicity, actives largely listed as cytotoxic; 0.48% of 43,000 active; further: potency means the concentration at half of the fitted maximal effect; on the % scale 0 is the no-effect control and ±100 the full control effect; nearly all actives have a fitted effect of over 65% in size
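S16 Pmp22-F2sN Schwann cells (500-1,000/well) in phenol-red-free DMEM with 10% FBS received 23 nL compound by pin tool for 24 h at 37 °C. Viability was then read as CellTiter-Glo luminescence after 15 min at room temperature.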
NLuc saturating: inhibits NanoLuc at saturating substrate, PMP22 counter-screen | shares compounds with PMP22 txn prim | Secreted NLuc enzyme (filtered S16 cell medium), Nano-Glo luminescence | Potency, µM (doses to about 57.5 µM), for inactives: at the top dose activity change, negative = inhibition, actives largely listed as inhibitors | 4% of 690 active; further: potency means the concentration at half of the fitted maximal effect; on the % scale 0 is the no-effect control and ±100 the full control effect
NLuc Km ctr: NanoLuc inhibition at Km substrate, PMP22 artifact check; shares compounds with PMP22 txn prim; secreted NLuc enzyme, coelenterazine luminescence, Km conditions; Potency, µM (series often up to 57.5 µM), inactives show top-dose activity change, negative = inhibition, actives largely listed as inhibitors; 5% of 690 active; AID 1508639; further: potency means the concentration at half of the fitted maximal effect; on the % scale 0 is the no-effect control and ±100 the full control effect
FLuc ctr PMP22: firefly luciferase enzyme inhibition artifact for PMP22 screen. shares compounds with PMP22 txn prim. purified P. pyralis FLuc, luminescence, 10 min. Potency, µM (highest dose often 57.5 µM), inactives show at the top dose activity, negative = inhibition, usual class: inhibitors. 690 tested, under 10 active. AID 1508640; further: % of control where 0% means no effect
Target sequence (P08659 whole entry, looked up): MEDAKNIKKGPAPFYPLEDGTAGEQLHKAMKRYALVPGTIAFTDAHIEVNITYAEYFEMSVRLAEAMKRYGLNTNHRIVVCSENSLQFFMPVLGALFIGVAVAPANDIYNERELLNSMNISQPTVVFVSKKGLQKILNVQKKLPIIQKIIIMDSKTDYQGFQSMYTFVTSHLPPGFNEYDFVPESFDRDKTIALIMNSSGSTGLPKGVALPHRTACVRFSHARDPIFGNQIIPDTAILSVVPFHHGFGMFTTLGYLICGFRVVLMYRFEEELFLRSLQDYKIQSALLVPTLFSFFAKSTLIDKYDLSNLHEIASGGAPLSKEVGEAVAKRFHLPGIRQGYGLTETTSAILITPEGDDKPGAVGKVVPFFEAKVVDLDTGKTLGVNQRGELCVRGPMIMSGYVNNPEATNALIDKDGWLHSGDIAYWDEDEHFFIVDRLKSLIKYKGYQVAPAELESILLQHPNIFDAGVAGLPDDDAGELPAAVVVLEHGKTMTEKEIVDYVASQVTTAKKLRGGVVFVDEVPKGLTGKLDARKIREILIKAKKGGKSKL
S16 viab conf: confirmation of cytotoxicity in S16 Pmp22-F2sN Schwann cells (luciferase reporters placed in the Pmp22 gene) | shares compounds with PMP22 txn prim | S16 Schwann cells viability, CellTiter-Glo ATP luminescence, 24 h | Potency, µM (top dose mostly 57.5 µM), for the others: at the top dose activity change, negative = viability loss, most hits filed as cytotoxic | 7% of 690 active | AID 1508641; further: potency means the concentration at half of the fitted maximal effect; on the % scale 0 is the no-effect control and ±100 the full control effect
PMP22 txn cnf: confirmation of modulators of PMP22 gene transcription in S16 cells; S16 Schwann cells Pmp22-F2sN, dual luciferase, 24 h; Potency, µM (highest dose often 57.5 µM), for inactives: at the highest dose activity change, negative = inhibition, most hits filed as inhibitors; 22% of 690 active; shares compounds with PMP22 txn prim; active means clear falling dose curves in both reporters; inconclusive means both reporters move, but less clearly or upward; inactive means either reporter flat; the % is the FLuc reporter signal; further: potency means the concentration at half of the fitted maximal effect
PMP22 HiBiT cnf: confirmation of modulators of rat PMP22 protein expression; shares compounds with PMP22 txn prim; S16 Schwann cells Pmp22-HiBiT, luminescence, 48 h; Potency, µM (top dose mostly 27.9 µM), without a hit: at the highest dose activity change, negative = inhibition, most hits filed as inhibitors; 95 tested, under 10 active; AID 1508647
* hit, by the source's call; i = inactive; ? = inconclusive; . = no result given. Only some compounds are listed: those with a hit (about 2.6% of all), similar ones and a draw of the others. Unless noted, the call rests on the fitted dose curve; in most records, active means well fitted curve in the direction sought with a large enough effect; inconclusive means small, poorly fitted or top-dose-only effect, or another doubt; inactive means no such curve, though single readings can be large; an effect the other way counts as inactive or inconclusive.

SMILES	OvCa metastasis	PMP22 txn prim	mTORC1 inh	S16 F2sN tox	NLuc saturating	NLuc Km ctr	FLuc ctr PMP22	S16 viab conf	PMP22 txn cnf	others
O=C(O)Cn1nnc(-c2cc(N3CCC(Oc4cc(F)ccc4Br)CC3)no2)n1	2%	.	.	.	.	.	.	.	.
Cn1c(-c2cccc(Br)c2)cnc1NCc1cccc(F)c1	-1%	?	?	-11%	-11%	?	1%	-21%	-27%
COC(=O)c1ccccc1NC(=O)c1nc(S(=O)(=O)Cc2cccc(C)c2)ncc1Cl	-14%	5.3µM*	-26%	?	-19%	3.9µM*	-16%	?	7.3µM*	PMP22 HiBiT cnf=-18%
Cc1cc(Nc2cccc(C(F)(F)F)c2)ncn1	9%	4%	0%	0%	.	.	.	.	.
COc1ccc(Cl)cc1NC(=O)CSc1nc2ccccc2nc1N1CCCCC1	4%	13µM*	-1%	8%	-9%	9%	-4%	-9%	-33%
CCCCN1C(=O)C(O)(CC(=O)c2ccc(C(C)(C)C)cc2)c2ccccc21 (stereo not drawn)	-12%	?	?	?	.	.	.	.	.
CC(=O)Nc1ccc([C@H](C)C(=O)Nc2ncc(C(C)C)s2)cc1	-1%	.	.	.	.	.	.	.	.
Cc1cc(C)c(S(=O)(=O)N2CCN(Cc3nc4ccc(C)cc4o3)CC2)c(C)c1	-21%	?	32%	-11%	.	.	.	.	.
CCc1nnc(SCc2ccc(F)cc2Cl)c2cc3sccc3n12	3%	-13%	4%	19%	.	.	.	.	.
CCc1ccc(S(=O)(=O)c2nnn3c2nc(N(CC)Cc2ccccc2)c2cc(Cl)ccc23)cc1	0%	6.7µM*	-3%	-11%	-1%	2%	4%	5%	-14%
Cc1cccc(N2CCN(C(=O)c3cccc(-n4c(C)nc5cccnc54)c3)CC2)c1C	8%	13µM*	-16%	0%	?	?	5%	10%	-4%
COc1ccc(N(CC(=O)Nc2cc(Cl)ccc2C)S(=O)(=O)c2c(C)noc2C)cc1	-30%	14µM*	-17%	-5%	-8%	?	1%	-8%	?	PMP22 HiBiT cnf=?
COCCCNC(=O)C1CCN(C(=O)c2cc3sccc3n2Cc2ccc(Cl)cc2)CC1	-16%	?	2%	?	.	.	.	.	.
Cc1cccc(CNC(=O)c2cnc3sc(N4CCCCCC4)nn3c2=O)c1	i	?	-3%	4%	-1%	4%	3%	23%	-5%
CCOc1ccccc1NC(=O)CSc1nc2c(oc3ccccc32)c(=O)n1Cc1ccco1	8%	11µM*	-4%	?	-16%	2%	-7%	2%	-33%
